PABP polyA inh: PABP poly(A) RNA binding inhibitors, primary screen, biochemical, fluorescence polarization, uHTS | Polyadenylate-binding protein 1 (Homo sapiens), P11940 | inhibition, % at 35 µM | 290,000 tested, 1% active | AID 2014, 2009;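 note: calls also rest on retests at 20 µM and on dose response follow-up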
PfM18AAP inh-1: PfM18AAP inhibitors, malaria aminopeptidase, primary screen, biochemical, QFRET, recombinant enzyme | H-Glu-NHMec fluorogenic cleavage | inhibition, % at 7.35 µM | M18 aspartyl aminopeptidase (Plasmodium falciparum 3D7) | AID 1822, 2009 | 290,000 tested, 1.2% active;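 active = inhibition above the campaign mean inhibition over all tested compounds plus 3 SD, cut at about 28% in these data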
MLLE-PAM2 inh: inhibitors of PABP1 MLLE–PAM2 peptide binding, primary screen, biochemical, fluorescence polarization, FITC-PAM2, GST-MLLE; Polyadenylate-binding protein 1 (Homo sapiens), P11940; inhibition, % at 20 µM; 360,000 tested, 0.36% active; AID 588489, 2011; in the data active = inhibition above about 35%, passing the limit was not always enough
PERK inh: block of dimerizer-induced PERK translation repression, primary screen, PERK inhibitor project, CHO PERK-DD cells, SEAP luminescence, HTS; Eukaryotic translation initiation factor 2-alpha kinase 3 (Homo sapiens), Q9NZJ5; CHO PERK-DD fusion, SEAP luminescence translation reporter; inhibition, % at 5.6 µM; 220,000 tested, 0.17% active; AID 1416, 2008;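 active = inhibition above the mean inhibition of all tested compounds plus 3 SD, set separately per screening campaign, cut at about 2.9% in these data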;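 note: PERK kinase domain activated by AP20187 dimerizer at 100 nM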
Target sequence (Q9NZJ5 whole entry, looked up, the tested form may be a part): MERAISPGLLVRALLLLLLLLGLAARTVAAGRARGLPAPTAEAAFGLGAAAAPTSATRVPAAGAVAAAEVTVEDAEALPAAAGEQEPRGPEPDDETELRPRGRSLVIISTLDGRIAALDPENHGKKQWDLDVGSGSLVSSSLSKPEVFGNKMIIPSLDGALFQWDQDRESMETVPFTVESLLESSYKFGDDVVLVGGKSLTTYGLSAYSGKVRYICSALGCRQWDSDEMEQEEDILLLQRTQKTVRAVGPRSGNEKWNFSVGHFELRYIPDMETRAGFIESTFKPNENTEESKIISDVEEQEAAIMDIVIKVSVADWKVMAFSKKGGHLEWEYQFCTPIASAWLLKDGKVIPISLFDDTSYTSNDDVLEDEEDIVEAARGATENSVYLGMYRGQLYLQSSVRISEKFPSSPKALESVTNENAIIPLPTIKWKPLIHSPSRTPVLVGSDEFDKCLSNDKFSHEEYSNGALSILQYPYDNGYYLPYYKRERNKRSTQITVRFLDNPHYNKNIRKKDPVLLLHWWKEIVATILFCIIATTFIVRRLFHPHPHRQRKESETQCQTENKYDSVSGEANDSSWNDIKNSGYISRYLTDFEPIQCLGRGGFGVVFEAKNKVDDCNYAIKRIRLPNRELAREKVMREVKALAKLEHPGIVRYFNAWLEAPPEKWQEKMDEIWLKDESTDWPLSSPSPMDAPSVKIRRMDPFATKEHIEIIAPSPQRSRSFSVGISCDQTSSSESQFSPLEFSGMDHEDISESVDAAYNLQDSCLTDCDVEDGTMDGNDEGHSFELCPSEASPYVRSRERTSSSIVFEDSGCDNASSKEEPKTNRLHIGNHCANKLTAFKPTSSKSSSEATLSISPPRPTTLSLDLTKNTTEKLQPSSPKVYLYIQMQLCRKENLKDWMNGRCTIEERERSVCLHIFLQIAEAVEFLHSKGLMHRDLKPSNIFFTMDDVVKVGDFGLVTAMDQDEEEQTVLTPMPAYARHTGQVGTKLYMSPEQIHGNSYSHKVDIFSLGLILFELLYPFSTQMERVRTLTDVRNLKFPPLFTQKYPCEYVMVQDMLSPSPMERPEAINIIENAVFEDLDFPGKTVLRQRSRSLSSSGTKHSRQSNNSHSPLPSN
eIF4H FP inh: human eIF4H binding inhibitors, primary screen, translation initiation inhibitor project, biochemical, uHTS, fluorescence polarization; Eukaryotic translation initiation factor 4H (Homo sapiens), Q15056; eIF4H fluorescence polarization binding assay; inhibition, % at 35 µM; 290,000 tested, 0.94% active; AID 2012, 2009;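 note: calls also rest on retests at 20 µM and on dose response follow-up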
eIF4E-4G inh: eIF4E–eIF4G protein interaction inhibitors, primary screen, biochemical, uHTS, TR-FRET, eIF4GI fragment; inhibition, % at 21.7 µM; Eukaryotic translation initiation factor 4E (Mus musculus) + Eukaryotic translation …; 220,000 tested, 0.37% active; TR-FRET eIF4E-eIF4GI(517-606) binding, 2 h;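 active = inhibition above about 30%, limit read from the data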
PfM18AAP inh-2: PfM18AAP inhibitors, malaria aminopeptidase, confirmation, biochemical, QFRET, recombinant enzyme, triplicate | inhibition, % at 7.35 µM | 2,400 tested, 28% active | shares compounds with PfM18AAP inh-1 | H-Glu-NHMec fluorogenic cleavage;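 active = mean inhibition over replicate wells above the hit cutoff set for the earlier primary screen, cut at about 29% in these data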
CTSL1 counter: cathepsin L1 inhibitors, retest, confirmation, counter-screen for PFM18AAP inhibitor project, biochemical, QFRET, triplicate. shares compounds with PfM18AAP inh-1. purified cathepsin L1, Z-Leu-Arg-MCA fluorescence. inhibition, % at 5.96 µM. 2,400 tested, under 10 active;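 active = average inhibition across replicates above the hit cutoff set in the earlier primary screen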
A number is an active result. This is a sample that favours compounds with a hit; in the whole collection about 2.4% have one here. Unless noted, the rule behind the calls is not given here.

`C=Cc1ccc2c(c1)N(C)C(=C)S2` gave PABP polyA inh inactive, PfM18AAP inh-1 47, MLLE-PAM2 inh inactive, PERK inh inactive, eIF4H FP inh inactive, eIF4E-4G inh inactive, PfM18AAP inh-2 inactive and CTSL1 counter inactive.
CCOC(=O)Cc1csc(NC(=O)CSc2nnc(-c3ccc(NS(=O)(=O)CC)cc3)o2)n1 was read as PfM18AAP inh-1 39.4, MLLE-PAM2 inh inactive, PERK inh inactive, PfM18AAP inh-2 inactive and CTSL1 counter inactive.
`COC(=O)N/N=C/c1cn(Cc2ccc(F)cc2)c2ccccc12` gave PABP polyA inh inactive, PfM18AAP inh-1 inactive, MLLE-PAM2 inh inactive, PERK inh inactive, eIF4H FP inh inactive and eIF4E-4G inh inactive.
Screening COc1cccc(C(=O)/C=C/Nc2cc(C)ccc2O)c1 returned PABP polyA inh inactive, PfM18AAP inh-1 68, MLLE-PAM2 inh inactive, PERK inh inactive, eIF4H FP inh inactive, eIF4E-4G inh inactive, PfM18AAP inh-2 inactive and CTSL1 counter inactive.
O=C(c1ccccc1)c1c[nH]c(C(=O)NNc2cccc(Cl)n2)c1 was read as PABP polyA inh inactive, PfM18AAP inh-1 52, MLLE-PAM2 inh inactive, PERK inh inactive, eIF4H FP inh inactive, eIF4E-4G inh inactive, PfM18AAP inh-2 31 and CTSL1 counter inactive.
CC(C)CNC(=S)N(Cc1ccco1)Cc1cc2cc3c(cc2[nH]c1=O)OCCO3 was read as PABP polyA inh inactive, PfM18AAP inh-1 inactive, MLLE-PAM2 inh inactive, PERK inh inactive, eIF4H FP inh inactive and eIF4E-4G inh inactive.
CN(C)C(=S)Nc1nc2ccccc2s1 was read as PABP polyA inh inactive, PfM18AAP inh-1 46.4, MLLE-PAM2 inh inactive, PERK inh inactive, eIF4H FP inh inactive, eIF4E-4G inh inactive, PfM18AAP inh-2 inactive and CTSL1 counter inactive.
`COc1cc(/C=C/C(=O)/C=C(O)/C=C/c2ccc(O)c(OC)c2)ccc1O` gave MLLE-PAM2 inh inactive.
O=C(Nc1nc(-c2ccccn2)cs1)Nc1ccc(F)cc1F was read as PABP polyA inh inactive, PfM18AAP inh-1 48, MLLE-PAM2 inh inactive, eIF4H FP inh inactive, PfM18AAP inh-2 inactive and CTSL1 counter inactive.
For COC(=O)c1ccc(NC(=S)N2CCN(Cc3ccccc3OC)CC2)cc1 the results were PABP polyA inh inactive, PfM18AAP inh-1 inactive, MLLE-PAM2 inh inactive, PERK inh inactive, eIF4H FP inh inactive and eIF4E-4G inh inactive.
CCOC(=O)C1CCN(Cc2nc3ccc([N+](=O)[O-])cc3c(=O)n2-c2ccc(OC)cc2OC)CC1 was read as PABP polyA inh inactive, PfM18AAP inh-1 inactive, MLLE-PAM2 inh inactive, PERK inh inactive, eIF4H FP inh inactive and eIF4E-4G inh inactive.
Screening CC(C)Cn1c(N)c(C(=O)COC(=O)c2cc(-c3ccccc3)nc3ccccc23)c(=O)n(C)c1=O returned PABP polyA inh inactive, PfM18AAP inh-1 inactive, MLLE-PAM2 inh inactive, PERK inh inactive, eIF4H FP inh inactive and eIF4E-4G inh inactive.
COC(=O)c1sc(NC(=S)NC(=O)c2ccccc2)nc1C was read as PABP polyA inh inactive, PfM18AAP inh-1 inactive, MLLE-PAM2 inh inactive, PERK inh inactive, eIF4H FP inh inactive and eIF4E-4G inh inactive.
`COc1ccc(CCn2c(=O)[nH]c3cc(C(=O)N4CCN(c5ccccn5)CC4)ccc3c2=O)cc1OC` gave PABP polyA inh inactive, PfM18AAP inh-1 inactive, MLLE-PAM2 inh inactive, PERK inh inactive, eIF4H FP inh inactive and eIF4E-4G inh inactive.
`c1cnc2nc(-c3ccc4c(c3)OCO4)cn2c1` gave PABP polyA inh inactive, PfM18AAP inh-1 inactive, MLLE-PAM2 inh inactive, PERK inh inactive, eIF4H FP inh inactive and eIF4E-4G inh inactive.
`O=C(NNc1ccccc1[N+](=O)[O-])Nc1cccc(Cl)c1` gave PABP polyA inh inactive, PfM18AAP inh-1 33, MLLE-PAM2 inh inactive, PERK inh inactive, eIF4H FP inh inactive, eIF4E-4G inh inactive, PfM18AAP inh-2 31 and CTSL1 counter inactive.
CCN1CCc2c(sc(NC(=S)NC(=O)c3ccco3)c2C(N)=O)C1 was read as PABP polyA inh 50.4, PfM18AAP inh-1 33.3, MLLE-PAM2 inh inactive, PERK inh inactive, eIF4H FP inh 85.3, eIF4E-4G inh inactive, PfM18AAP inh-2 inactive and CTSL1 counter inactive.
For CCOc1ccccc1/C=N/Nc1nc2c(N)ncnc2n1[C@H]1O[C@@H](CO)[C@H](O)[C@@H]1O the results were PABP polyA inh inactive, PfM18AAP inh-1 36.2, MLLE-PAM2 inh inactive, PERK inh inactive, eIF4H FP inh inactive, eIF4E-4G inh inactive, PfM18AAP inh-2 inactive and CTSL1 counter inactive.
For COc1ccc(/C=C(/CC(=O)Nc2ccccc2)c2nc3ccccc3s2)cc1 the results were PABP polyA inh inactive, PfM18AAP inh-1 inactive, MLLE-PAM2 inh inactive, PERK inh inactive, eIF4H FP inh inactive and eIF4E-4G inh inactive.
Oc1ccc(N2CCN(c3ncnc4sc(-c5ccccc5)cc34)CC2)cc1 was read as PABP polyA inh inactive, PfM18AAP inh-1 44, MLLE-PAM2 inh inactive, PERK inh inactive, eIF4H FP inh inactive, eIF4E-4G inh inactive, PfM18AAP inh-2 inactive and CTSL1 counter inactive.
O=c1nc(/C=C/c2ccc(O)c(O)c2)oc2ccccc12 was read as PABP polyA inh inactive, PfM18AAP inh-1 63, MLLE-PAM2 inh inactive, PERK inh inactive, eIF4H FP inh inactive, eIF4E-4G inh inactive, PfM18AAP inh-2 56 and CTSL1 counter inactive.
For O=[N+]([O-])c1ccc(N/N=C/c2cn(Cc3ccc(F)cc3)c3ccccc23)nc1 the results were PABP polyA inh inactive, PfM18AAP inh-1 40, MLLE-PAM2 inh inactive, PERK inh inactive, eIF4H FP inh inactive, eIF4E-4G inh inactive, PfM18AAP inh-2 inactive and CTSL1 counter inactive.
`COc1ccc(-c2cn3ccccc3n2)cc1` gave PABP polyA inh inactive, PfM18AAP inh-1 inactive, MLLE-PAM2 inh inactive, PERK inh inactive, eIF4H FP inh inactive and eIF4E-4G inh inactive.
For O=C(Nc1ccc(Cl)cc1Cl)Nn1cnnc1 the results were PABP polyA inh inactive, PfM18AAP inh-1 82.5, MLLE-PAM2 inh inactive, eIF4H FP inh inactive, PfM18AAP inh-2 76.8 and CTSL1 counter inactive.
For COc1c(Cl)cc(C(=O)NN)cc1Cl the results were PABP polyA inh inactive, PfM18AAP inh-1 inactive, MLLE-PAM2 inh inactive, PERK inh inactive, eIF4H FP inh inactive and eIF4E-4G inh inactive.

Bioassay records deposited in PubChem BioAssay by several laboratories.
